Measurements from paper PMC7862700, “An all-to-all approach to the identification of sequence-specific readers for epigenetic DNA modifications on cytosine”.

Columns and labels:
Test in all cases: DAPPL (digital affinity profiling via proximity ligation, sequencing); 10 mM Tris-HCl pH 7.5, 50 mM NaCl, 1 mM DTT, 4% glycerol, room temperature, 30 min; GST-TFs on glutathione beads, 16-mer random dsDNA library, 0.1% formaldehyde crosslink after washing; high values mean tight binding
FLI1 = target: T1, FLI1 (Homo sapiens, UniProt Q01543 1-452); details: protein: recombinant; tags: N-terminal GST; dsDNA, one strand shown
T1 sequence: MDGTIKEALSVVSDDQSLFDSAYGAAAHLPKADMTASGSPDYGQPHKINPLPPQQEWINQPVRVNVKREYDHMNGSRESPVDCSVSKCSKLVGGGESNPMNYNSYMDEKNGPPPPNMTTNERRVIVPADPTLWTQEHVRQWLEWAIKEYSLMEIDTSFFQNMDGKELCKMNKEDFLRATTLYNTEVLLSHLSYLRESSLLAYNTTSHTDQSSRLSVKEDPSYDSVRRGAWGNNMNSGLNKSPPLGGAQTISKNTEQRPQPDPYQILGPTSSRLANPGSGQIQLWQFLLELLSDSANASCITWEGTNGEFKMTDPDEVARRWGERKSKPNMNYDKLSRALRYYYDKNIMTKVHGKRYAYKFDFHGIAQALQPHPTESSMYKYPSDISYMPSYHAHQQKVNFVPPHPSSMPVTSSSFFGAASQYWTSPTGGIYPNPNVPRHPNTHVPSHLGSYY
How it was run: (§1)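 Human transcription factors fused to GST were expressed in yeast, captured on glutathione beads, given DNA barcodes and pooled with a GST-only negative control. Pools were incubated with 200 nmole of a 16-mer random double-stranded DNA library in Tris/NaCl/DTT/glycerol buffer at room temperature for 30 min. They were then washed, crosslinked with 0.1% formaldehyde, proximity-ligated (BsaI/T4 ligase, 1 h, 37 °C), PCR-amplified and sequenced on an Illumina NextSeq500. Binding signal is each 6-mer's read frequency for a factor divided by its frequency for the GST control.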

ELK1 = target: T2, ELK1 (Homo sapiens, UniProt P19419 1-428); details: protein: recombinant; tags: N-terminal GST; dsDNA, one strand shown
T2 sequence: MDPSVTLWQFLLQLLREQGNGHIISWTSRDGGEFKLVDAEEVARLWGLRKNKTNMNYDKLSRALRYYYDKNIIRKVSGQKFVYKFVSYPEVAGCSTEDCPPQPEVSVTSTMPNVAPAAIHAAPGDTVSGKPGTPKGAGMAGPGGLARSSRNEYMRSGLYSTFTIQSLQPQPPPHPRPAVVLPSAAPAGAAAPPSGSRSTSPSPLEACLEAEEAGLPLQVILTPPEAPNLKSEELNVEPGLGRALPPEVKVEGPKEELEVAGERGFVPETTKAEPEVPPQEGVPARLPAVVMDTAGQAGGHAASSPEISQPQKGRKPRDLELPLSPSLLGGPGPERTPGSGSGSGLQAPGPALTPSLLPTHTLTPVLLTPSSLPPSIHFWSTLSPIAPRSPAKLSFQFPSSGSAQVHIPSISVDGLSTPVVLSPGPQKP
How it was run: as §1

GABPA = target: T3, GABPA (Homo sapiens, UniProt Q06546 1-454); details: protein: recombinant; tags: N-terminal GST; dsDNA, one strand shown
T3 sequence: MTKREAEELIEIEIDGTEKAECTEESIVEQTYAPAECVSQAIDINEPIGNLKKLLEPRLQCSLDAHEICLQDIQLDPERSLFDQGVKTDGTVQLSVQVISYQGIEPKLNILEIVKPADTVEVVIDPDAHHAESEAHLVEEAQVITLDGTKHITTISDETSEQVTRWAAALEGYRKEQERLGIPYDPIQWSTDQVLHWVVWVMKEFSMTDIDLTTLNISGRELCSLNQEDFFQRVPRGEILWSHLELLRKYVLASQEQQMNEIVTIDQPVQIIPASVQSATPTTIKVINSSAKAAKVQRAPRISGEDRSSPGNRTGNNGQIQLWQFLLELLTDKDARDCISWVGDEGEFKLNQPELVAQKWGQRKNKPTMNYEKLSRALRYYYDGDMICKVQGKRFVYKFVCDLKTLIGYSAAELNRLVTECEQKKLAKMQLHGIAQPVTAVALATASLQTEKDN
How it was run: as §1

ERG = target: T4, ERG (Homo sapiens, UniProt P11308 1-479); details: protein: recombinant; tags: N-terminal GST; dsDNA, one strand shown
T4 sequence: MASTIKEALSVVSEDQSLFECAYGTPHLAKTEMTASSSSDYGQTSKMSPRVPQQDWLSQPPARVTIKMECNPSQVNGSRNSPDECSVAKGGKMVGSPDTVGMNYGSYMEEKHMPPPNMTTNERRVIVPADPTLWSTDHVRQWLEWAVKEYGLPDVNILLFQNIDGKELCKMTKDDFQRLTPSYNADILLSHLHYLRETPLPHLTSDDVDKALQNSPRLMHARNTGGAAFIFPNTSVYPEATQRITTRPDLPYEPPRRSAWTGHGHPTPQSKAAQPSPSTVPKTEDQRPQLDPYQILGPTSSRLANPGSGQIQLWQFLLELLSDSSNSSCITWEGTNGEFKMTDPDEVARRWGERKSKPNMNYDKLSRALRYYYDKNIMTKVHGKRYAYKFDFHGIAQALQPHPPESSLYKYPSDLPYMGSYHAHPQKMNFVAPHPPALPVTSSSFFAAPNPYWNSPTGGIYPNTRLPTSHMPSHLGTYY
How it was run: as §1

ELF1 = ELF1 (Homo sapiens, UniProt P32519 1-619); details: protein: recombinant; tags: N-terminal GST; dsDNA, one strand shown
Chain of ELF1 (P32519 whole entry): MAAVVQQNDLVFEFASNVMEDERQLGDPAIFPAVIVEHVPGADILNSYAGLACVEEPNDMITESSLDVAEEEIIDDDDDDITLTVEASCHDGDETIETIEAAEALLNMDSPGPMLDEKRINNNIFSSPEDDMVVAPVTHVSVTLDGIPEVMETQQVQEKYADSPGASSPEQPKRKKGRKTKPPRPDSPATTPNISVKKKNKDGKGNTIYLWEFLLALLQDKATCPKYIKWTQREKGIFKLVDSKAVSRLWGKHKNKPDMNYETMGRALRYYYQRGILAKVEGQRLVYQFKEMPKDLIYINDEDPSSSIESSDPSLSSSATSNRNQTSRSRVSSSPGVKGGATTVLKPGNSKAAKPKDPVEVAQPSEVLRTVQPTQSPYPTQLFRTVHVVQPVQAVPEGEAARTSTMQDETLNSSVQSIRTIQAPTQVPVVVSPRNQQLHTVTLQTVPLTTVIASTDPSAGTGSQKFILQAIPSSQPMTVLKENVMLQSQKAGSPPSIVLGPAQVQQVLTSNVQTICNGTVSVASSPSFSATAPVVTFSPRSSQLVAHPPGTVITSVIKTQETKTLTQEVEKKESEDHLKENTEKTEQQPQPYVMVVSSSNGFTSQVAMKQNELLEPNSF
How it was run: as §1

EHF = target: T5, EHF (Homo sapiens, UniProt Q9NZC4 1-300); details: protein: recombinant; tags: N-terminal GST; dsDNA, one strand shown
T5 sequence: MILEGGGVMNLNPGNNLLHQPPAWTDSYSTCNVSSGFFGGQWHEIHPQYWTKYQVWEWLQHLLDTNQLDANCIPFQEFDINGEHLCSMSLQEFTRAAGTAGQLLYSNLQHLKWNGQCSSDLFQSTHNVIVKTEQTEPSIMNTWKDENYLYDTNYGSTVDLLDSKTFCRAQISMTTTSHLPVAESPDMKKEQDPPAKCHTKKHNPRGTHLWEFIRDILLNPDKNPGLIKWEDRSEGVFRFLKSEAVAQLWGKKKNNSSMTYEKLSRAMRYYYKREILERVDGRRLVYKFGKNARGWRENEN
How it was run: as §1

SPI1 = SPI1 (Homo sapiens, UniProt P17947 1-270); details: protein: recombinant; tags: N-terminal GST; dsDNA, one strand shown
How it was run: as §1

SPIB = SPIB (Homo sapiens, UniProt Q01892 1-262); details: protein: recombinant; tags: N-terminal GST; dsDNA, one strand shown
Chain of SPIB (Q01892 whole entry): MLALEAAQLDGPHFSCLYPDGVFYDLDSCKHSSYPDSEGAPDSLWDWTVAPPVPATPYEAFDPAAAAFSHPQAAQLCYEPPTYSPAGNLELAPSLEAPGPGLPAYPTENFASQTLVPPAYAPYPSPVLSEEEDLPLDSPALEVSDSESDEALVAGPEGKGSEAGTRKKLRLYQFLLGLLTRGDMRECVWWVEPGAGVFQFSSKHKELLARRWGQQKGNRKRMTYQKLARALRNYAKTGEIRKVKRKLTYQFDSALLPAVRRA
How it was run: as §1

ELK3 = target: T6, ELK3 (Homo sapiens, UniProt P41970 1-407); details: protein: recombinant; tags: N-terminal GST; dsDNA, one strand shown
T6 sequence: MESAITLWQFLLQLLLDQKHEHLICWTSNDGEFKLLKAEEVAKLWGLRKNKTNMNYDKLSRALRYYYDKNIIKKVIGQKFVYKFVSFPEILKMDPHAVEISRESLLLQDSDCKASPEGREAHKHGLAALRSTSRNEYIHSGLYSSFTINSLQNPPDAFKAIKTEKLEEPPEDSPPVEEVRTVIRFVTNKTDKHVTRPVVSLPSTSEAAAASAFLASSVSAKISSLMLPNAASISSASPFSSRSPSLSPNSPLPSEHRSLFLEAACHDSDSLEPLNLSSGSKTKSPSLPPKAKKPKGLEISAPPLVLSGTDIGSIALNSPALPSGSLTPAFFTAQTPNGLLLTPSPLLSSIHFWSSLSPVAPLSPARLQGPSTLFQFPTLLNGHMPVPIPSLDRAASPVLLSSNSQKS
How it was run: as §1

FEV = target: T7, FEV (Homo sapiens, UniProt Q99581 1-238); details: protein: recombinant; tags: N-terminal GST; dsDNA, one strand shown
T7 sequence: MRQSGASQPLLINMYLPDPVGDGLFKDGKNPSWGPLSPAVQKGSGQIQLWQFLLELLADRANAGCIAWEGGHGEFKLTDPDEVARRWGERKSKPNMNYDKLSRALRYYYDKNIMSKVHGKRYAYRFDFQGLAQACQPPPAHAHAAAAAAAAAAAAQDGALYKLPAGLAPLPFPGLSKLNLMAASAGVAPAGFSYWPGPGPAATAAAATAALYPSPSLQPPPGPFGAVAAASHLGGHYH
How it was run: as §1

ETV5 = ETV5 (Homo sapiens, UniProt P41161 1-510); details: protein: recombinant; tags: N-terminal GST; dsDNA, one strand shown
Chain of ETV5 (P41161 whole entry): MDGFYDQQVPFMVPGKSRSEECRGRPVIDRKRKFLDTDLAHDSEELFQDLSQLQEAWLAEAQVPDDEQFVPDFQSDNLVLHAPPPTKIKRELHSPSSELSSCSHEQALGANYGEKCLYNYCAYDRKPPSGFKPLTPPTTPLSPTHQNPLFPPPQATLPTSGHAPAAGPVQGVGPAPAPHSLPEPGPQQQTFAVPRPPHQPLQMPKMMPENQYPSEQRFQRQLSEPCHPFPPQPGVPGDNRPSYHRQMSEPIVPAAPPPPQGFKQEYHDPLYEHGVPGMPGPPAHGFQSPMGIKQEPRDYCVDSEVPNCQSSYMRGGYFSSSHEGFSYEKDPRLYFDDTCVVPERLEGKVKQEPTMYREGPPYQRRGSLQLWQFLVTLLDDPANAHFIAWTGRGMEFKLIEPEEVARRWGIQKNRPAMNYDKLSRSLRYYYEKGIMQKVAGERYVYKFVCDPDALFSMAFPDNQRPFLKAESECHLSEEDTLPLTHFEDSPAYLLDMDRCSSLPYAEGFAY
How it was run: as §1

HSF1 = HSF1 (Homo sapiens, UniProt Q00613 1-529); details: protein: recombinant; tags: N-terminal GST; chain copies: 3; dsDNA, one strand shown
Chain of HSF1 (Q00613 whole entry): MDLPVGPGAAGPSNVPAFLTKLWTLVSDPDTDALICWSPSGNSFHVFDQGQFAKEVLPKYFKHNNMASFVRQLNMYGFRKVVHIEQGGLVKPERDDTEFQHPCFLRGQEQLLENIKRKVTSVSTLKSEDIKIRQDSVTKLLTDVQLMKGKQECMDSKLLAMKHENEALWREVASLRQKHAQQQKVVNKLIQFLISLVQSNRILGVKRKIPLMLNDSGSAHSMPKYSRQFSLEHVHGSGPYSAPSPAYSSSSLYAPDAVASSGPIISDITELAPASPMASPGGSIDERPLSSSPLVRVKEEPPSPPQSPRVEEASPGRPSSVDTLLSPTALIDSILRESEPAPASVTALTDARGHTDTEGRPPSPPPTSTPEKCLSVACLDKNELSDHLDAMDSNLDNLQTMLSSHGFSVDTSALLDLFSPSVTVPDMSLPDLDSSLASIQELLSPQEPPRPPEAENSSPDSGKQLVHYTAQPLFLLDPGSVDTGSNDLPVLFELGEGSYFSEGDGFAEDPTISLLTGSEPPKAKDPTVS
How it was run: as §1

SPIC = target: T8, SPIC (Homo sapiens, UniProt Q8N5J4 1-248); details: protein: recombinant; tags: N-terminal GST; dsDNA, one strand shown
T8 sequence: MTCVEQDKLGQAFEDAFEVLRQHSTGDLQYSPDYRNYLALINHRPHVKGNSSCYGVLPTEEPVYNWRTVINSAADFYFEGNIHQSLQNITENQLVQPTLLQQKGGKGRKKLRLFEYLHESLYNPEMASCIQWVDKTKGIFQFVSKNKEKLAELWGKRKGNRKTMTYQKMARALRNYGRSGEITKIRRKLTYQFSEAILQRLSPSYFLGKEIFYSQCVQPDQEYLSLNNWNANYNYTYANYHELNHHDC
How it was run: as §1

ELF4 = ELF4 (Homo sapiens, UniProt Q99607 1-663); details: protein: recombinant; tags: N-terminal GST; dsDNA, one strand shown
Chain of ELF4 (Q99607 whole entry): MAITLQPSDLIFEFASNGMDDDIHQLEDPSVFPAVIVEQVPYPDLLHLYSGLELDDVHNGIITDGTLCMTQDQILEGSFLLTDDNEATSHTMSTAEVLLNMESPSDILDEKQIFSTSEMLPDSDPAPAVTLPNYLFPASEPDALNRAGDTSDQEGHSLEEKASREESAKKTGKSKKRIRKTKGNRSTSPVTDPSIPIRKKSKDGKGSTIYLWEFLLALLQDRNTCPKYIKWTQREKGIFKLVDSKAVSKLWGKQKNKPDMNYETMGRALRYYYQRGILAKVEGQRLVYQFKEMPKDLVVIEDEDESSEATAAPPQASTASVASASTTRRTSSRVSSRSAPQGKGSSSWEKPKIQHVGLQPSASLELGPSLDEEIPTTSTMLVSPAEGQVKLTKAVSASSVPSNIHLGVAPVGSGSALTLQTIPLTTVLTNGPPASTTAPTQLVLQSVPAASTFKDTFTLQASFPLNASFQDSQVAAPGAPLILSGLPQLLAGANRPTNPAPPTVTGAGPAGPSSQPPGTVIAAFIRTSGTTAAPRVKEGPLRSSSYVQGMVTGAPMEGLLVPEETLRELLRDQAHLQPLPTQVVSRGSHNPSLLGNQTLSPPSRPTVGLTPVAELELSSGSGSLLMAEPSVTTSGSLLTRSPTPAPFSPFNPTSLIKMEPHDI
How it was run: as §1

ELK4 = target: T9, ELK4 (Homo sapiens, UniProt P28324-2 1-405); details: protein: recombinant; tags: N-terminal GST; dsDNA, one strand shown
T9 sequence: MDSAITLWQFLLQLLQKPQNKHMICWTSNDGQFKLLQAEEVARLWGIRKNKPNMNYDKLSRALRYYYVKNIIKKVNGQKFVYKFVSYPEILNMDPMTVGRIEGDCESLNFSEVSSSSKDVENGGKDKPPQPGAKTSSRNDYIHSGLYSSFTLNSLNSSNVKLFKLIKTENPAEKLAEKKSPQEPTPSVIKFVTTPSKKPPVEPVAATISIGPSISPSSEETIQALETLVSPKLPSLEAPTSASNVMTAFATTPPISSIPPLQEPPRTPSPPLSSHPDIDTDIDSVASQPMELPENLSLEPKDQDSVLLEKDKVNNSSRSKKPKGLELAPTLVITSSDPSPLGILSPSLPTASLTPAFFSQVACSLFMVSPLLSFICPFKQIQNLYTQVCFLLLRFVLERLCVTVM
How it was run: as §1

ETV2 = target: T10, ETV2 (Homo sapiens, UniProt O00321 1-342); details: protein: recombinant; tags: N-terminal GST; dsDNA, one strand shown
T10 sequence: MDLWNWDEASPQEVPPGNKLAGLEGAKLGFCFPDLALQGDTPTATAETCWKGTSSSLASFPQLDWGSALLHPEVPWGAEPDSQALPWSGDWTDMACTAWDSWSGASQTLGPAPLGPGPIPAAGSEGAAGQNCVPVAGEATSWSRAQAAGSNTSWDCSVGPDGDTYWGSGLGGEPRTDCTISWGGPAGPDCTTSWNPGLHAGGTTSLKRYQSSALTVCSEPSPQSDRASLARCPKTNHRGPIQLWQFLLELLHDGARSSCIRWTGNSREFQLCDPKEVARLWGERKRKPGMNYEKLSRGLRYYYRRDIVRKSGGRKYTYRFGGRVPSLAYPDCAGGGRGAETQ
How it was run: as §1

ELF3 = target: T11, ELF3 (Homo sapiens, UniProt P78545 1-371); details: protein: recombinant; tags: N-terminal GST; dsDNA, one strand shown
T11 sequence: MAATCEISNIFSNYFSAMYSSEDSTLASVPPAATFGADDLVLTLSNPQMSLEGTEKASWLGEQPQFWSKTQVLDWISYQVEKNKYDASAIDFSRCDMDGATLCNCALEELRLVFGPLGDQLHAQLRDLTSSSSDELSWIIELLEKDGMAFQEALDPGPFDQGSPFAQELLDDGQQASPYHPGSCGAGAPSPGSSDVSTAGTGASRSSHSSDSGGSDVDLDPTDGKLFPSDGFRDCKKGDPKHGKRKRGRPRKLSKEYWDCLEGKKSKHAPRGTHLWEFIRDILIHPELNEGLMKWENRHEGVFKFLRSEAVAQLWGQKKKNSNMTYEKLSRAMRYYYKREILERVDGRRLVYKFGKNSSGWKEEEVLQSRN
How it was run: as §1

CRX = CRX (Homo sapiens, UniProt O43186 1-299); details: protein: recombinant; tags: N-terminal GST; dsDNA, one strand shown
Chain of CRX (O43186 whole entry): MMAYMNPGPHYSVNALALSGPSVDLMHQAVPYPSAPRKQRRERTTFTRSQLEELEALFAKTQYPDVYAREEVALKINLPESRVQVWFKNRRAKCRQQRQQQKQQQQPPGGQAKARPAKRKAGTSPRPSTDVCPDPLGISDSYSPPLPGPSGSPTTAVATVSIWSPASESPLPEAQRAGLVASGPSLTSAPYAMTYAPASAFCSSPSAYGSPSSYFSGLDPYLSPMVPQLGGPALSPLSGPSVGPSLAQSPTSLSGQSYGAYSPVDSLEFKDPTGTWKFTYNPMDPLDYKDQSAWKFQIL
How it was run: as §1

ETV1 = ETV1 (Homo sapiens, UniProt P50549 1-477); details: protein: recombinant; tags: N-terminal GST; dsDNA, one strand shown
Chain of ETV1 (P50549 whole entry): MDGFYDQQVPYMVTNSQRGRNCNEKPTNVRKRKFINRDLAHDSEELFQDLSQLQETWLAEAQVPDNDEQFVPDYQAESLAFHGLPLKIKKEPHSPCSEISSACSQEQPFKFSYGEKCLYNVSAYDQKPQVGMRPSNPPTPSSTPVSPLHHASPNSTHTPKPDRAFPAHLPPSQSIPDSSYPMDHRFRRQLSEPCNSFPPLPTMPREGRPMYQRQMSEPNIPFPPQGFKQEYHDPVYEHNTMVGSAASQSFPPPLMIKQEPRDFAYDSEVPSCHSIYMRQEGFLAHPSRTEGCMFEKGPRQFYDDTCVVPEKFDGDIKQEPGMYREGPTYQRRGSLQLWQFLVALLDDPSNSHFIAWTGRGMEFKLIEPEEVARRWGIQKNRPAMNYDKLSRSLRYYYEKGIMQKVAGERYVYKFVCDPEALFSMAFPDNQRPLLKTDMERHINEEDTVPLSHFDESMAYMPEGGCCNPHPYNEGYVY
How it was run: as §1

## TCCGCT
FLI1
  binding signal: 2.39 fold enrichment (6-mer frequency, TF over GST control)
ELK1
  binding signal: 2.38 fold enrichment (6-mer frequency, TF over GST control)
GABPA
  binding signal: 2.06 fold enrichment (6-mer frequency, TF over GST control)
ERG
  binding signal: 2.31 fold enrichment (6-mer frequency, TF over GST control)
ELF1
  binding signal: 2.11 fold enrichment (6-mer frequency, TF over GST control)
EHF
  binding signal: 2.33 fold enrichment (6-mer frequency, TF over GST control)
SPI1
  binding signal: 3.26 fold enrichment (6-mer frequency, TF over GST control)
SPIB
  binding signal: 2.37 fold enrichment (6-mer frequency, TF over GST control)
ELK3
  binding signal: 2.43 fold enrichment (6-mer frequency, TF over GST control)
FEV
  binding signal: 2.51 fold enrichment (6-mer frequency, TF over GST control)
ETV5
  binding signal: 2.37 fold enrichment (6-mer frequency, TF over GST control)
HSF1
  binding signal: 1.51 fold enrichment (6-mer frequency, TF over GST control)
SPIC
  binding signal: 2.63 fold enrichment (6-mer frequency, TF over GST control)
ELF4
  binding signal: 2.13 fold enrichment (6-mer frequency, TF over GST control)
ELK4
  binding signal: 2.01 fold enrichment (6-mer frequency, TF over GST control)
ETV2
  binding signal: 2.27 fold enrichment (6-mer frequency, TF over GST control)
ELF3
  binding signal: 2.15 fold enrichment (6-mer frequency, TF over GST control)
CRX
  binding signal: 1.84 fold enrichment (6-mer frequency, TF over GST control)
ETV1
  binding signal: 2.44 fold enrichment (6-mer frequency, TF over GST control)
